Source: PubChem BioAssay (EPA / NIEHS)
Inconclusive results are not listed. The source holds several records for some structures; these can differ, active in one and inactive in another. Activity calls are given as the source filed them. The calls were made as follows, unless noted: active = hit-call score of the fitted dose curve at least 0.9, where 1 is the maximum; inactive = score below 0.9.

Assays:
[1] = target: Glucocorticoid receptor (Homo sapiens) (UniProt P04150); assay: ATG_GR_TRANS: Attagene TRANS-FACTORIAL HepG2 Assay for human Glucocorticoid Receptor (GR) (AID 2282978; active = hit-call score of the fitted dose curve at least 0.9, where 1 is the maximum;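 also: activators score as hits since higher reporter transcript over DMSO is fitted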); details: HepG2 Attagene TRANS GR reporter, mRNA transcription
Summary of the method: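 HepG2 transient transfection, multiple reporter units, GAL4-UAS under NR-GAL4 chimera control. 24 h treatment. Reporter mRNA by RT-PCR/CE fluorescence, DMSO as negative control.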

[2] = target: Oxysterols receptor LXR-beta (Homo sapiens) (UniProt P55055); assay: ATG_LXRb_TRANS: Attagene TRANS-FACTORIAL HepG2 Assay for human Liver X Receptor beta (LXRb) (AID 2282981; active = hit-call score of the fitted dose curve at least 0.9, where 1 is the maximum); details: HepG2 Attagene TRANS GAL4-LXRb reporter, mRNA
Summary of the method: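 In this TRANS format, exogenous chimeric NR-Gal4 protein activity, not endogenous factors, drives reporter expression in transfected human HepG2 cells. Exposure lasted 24 h; reporter mRNA was read by fluorescent capillary electrophoresis.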

[3] = ATG_M_06_TRANS: Attagene TRANS-FACTORIAL HepG2 Assay for M06 Transcription Factor (Internal Marker) (AID 2282983; active = hit-call score of the fitted dose curve at least 0.9, where 1 is the maximum); details: HepG2 Attagene TRANS M06 internal marker reporter
Summary of the method: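 Measured by capillary electrophoresis of fluorescently labelled RT-PCR products, this endpoint reflects reporter mRNA in HepG2 cells harbouring exogenous NR-GAL4 reporter constructs after 24 h exposure, with DMSO as baseline.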

[4] = target: Nuclear receptor subfamily 4 group A member 2 (Homo sapiens) (UniProt P43354); assay: ATG_NURR1_TRANS: Attagene TRANS-FACTORIAL HepG2 Assay for human Nuclear Receptor Related Protein 1 (NURR1) (AID 2282985; active = hit-call score of the fitted dose curve at least 0.9, where 1 is the maximum); details: HepG2 Attagene TRANS reporter, mRNA readout
Summary of the method: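 After 24 h chemical dosing, total RNA from transiently transfected HepG2 cells was reverse-transcribed and reporter cDNA PCR-amplified, FAM-labelled and analysed by capillary electrophoresis. Activity fitted in positive direction, DMSO as negative control.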

[5] = target: Transcriptional activator Myb (Homo sapiens) (UniProt P10242); assay: ATG_Myb_CIS: Attagene CIS-FACTORIAL HepG2 Assay for human Myeloblastosis (Myb) Proto-Oncogene Transcription Factor (AID 2282986); details: HepG2 Attagene CIS-FACTORIAL Myb reporter transcription; actives raise or lower the signal
Summary of the method: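 Multiplexed cis-reporter system in HepG2: transient transfection, 24 h treatment, mRNA readout by RT-PCR and capillary electrophoresis. Both increases and decreases are scored versus DMSO negative control.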

[6] = target: Nuclear respiratory factor 1 (Homo sapiens) (UniProt Q16656); assay: ATG_NRF1_CIS: Attagene CIS-FACTORIAL HepG2 Assay for human Nuclear Respiratory Factor 1 (NRF1) Orphan Gene (AID 2282987); details: HepG2 NRF1 cis-element reporter, Attagene multiplex; actives raise or lower the signal
Summary of the method: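 Endogenous factor activity was captured via cis-element-driven reporter transcripts in HepG2 cells. Following 24 h chemical treatment, transcripts were quantified by RT-PCR and capillary electrophoresis.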

[7] = ATG_NFI_CIS: Attagene CIS-FACTORIAL HepG2 Assay for human Nuclear Factor I (NFI) (AID 2282989); details: HepG2 cis-regulatory reporter, NFI response element transcription; actives raise or lower the signal
Summary of the method: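 HepG2, transient MRTU, 24 h exposure; RNA→cDNA→PCR→FAM label→HpaI→CE fluorescence. Bidirectional fit, DMSO = baseline.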

[8] = target: Myc proto-oncogene protein (Homo sapiens) (UniProt P01106); assay: ATG_Myc_CIS: Attagene CIS-FACTORIAL HepG2 Assay for human Myelocytomatosis (Myc) Proto-Oncogene Transcription Factor (AID 2282990); details: HepG2, Attagene cis-reporter transcription factor activity; actives raise or lower the signal
Summary of the method: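 DMSO-normalised, bidirectionally fitted reporter mRNA signal. HepG2 cells transfected with cis reporter constructs, treated 24 h; transcripts detected by RT-PCR, 6-FAM primer extension and CE.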

[9] = ATG_NRF2_ARE_CIS: Attagene CIS-FACTORIAL HepG2 Assay for human Nuclear Factor Erythroid 2 Related Factor 2 (NFR2) response to Antioxidant Response Elements (ARE) (AID 2282992); details: HepG2 Attagene ARE/NRF2 reporter, transcription factor activity; actives raise or lower the signal;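 as to AC50: reporter mRNA level measured by RT-PCR and capillary electrophoresis fluorescence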
Summary of the method: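 Transient MRTU transfection of HepG2; 24 h compound exposure; TriZol RNA, RT with oligo(dT), PCR, 6-FAM primer extension, HpaI cut, CE. Bidirectional fit vs DMSO.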

[10] = ATG_Oct_MLP_CIS: Attagene CIS-FACTORIAL HepG2 Assay for human Octamer-Binding Transcription Factor (Oct) (AID 2282993); details: HepG2 Attagene cis-factorial Oct reporter, mRNA; actives raise or lower the signal
Summary of the method: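 Multiplexed cis-reporter assay in human liver HepG2 cells, 24 h incubation. Reporter RNA amplified and labelled, then resolved by capillary electrophoresis; DMSO serves as negative control and baseline.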

[11] = target: Oxysterols receptor LXR-alpha (Homo sapiens) (UniProt Q13133); assay: ATG_LXRa_TRANS: Attagene TRANS-FACTORIAL HepG2 Assay for human Liver X Receptor alpha (LXRa) (AID 2282980; active = hit-call score of the fitted dose curve at least 0.9, where 1 is the maximum); details: HepG2 Attagene TRANS reporter, LXRa transactivation
Summary of the method: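 Transient HepG2 transfectants, 24 h dosing, RT-PCR/CE mRNA reporter quantitation; gain-of-signal vs DMSO.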

[12] = BSK_3C_TissueFactor: BioMAP Diversity Plus: 3C Assay for Tissue Factor Biomarker Activity (AID 2282997); details: BioMAP 3C HUVEC, tissue factor biomarker readout; actives raise or lower the signal
Summary of the method: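 Values derive from bidirectional curve fitting against DMSO of Tissue Factor ELISA signals, taken 24 h after dosing primary human umbilical vein endothelial cells.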

[13] = BSK_3C_uPAR: BioMAP Diversity Plus: 3C Assay for Urokinase-type plasminogen activator receptor (uPAR) Biomarker Activity (AID 2282998); details: BioMAP 3C HUVEC, uPAR biomarker ELISA; actives raise or lower the signal
Summary of the method: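 Dose primary human umbilical vein endothelial cells, incubate 24 h, measure cell-surface uPAR by ELISA, then fit the signal in both directions against the DMSO negative control.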

[14] = BSK_3C_VCAM1: BioMAP Diversity Plus: 3C Assay for Vascular cell adhesion molecule 1 (VCAM1) Biomarker Activity (AID 2282999); details: BioMAP 3C HUVEC, VCAM1 ELISA, cytokine-stimulated; actives raise or lower the signal
Summary of the method: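 Human umbilical vein endothelial cells were dosed with compound for 24 h, after which cell-surface VCAM-1 was quantified by ELISA. Bidirectional curve fitting used DMSO as negative control and activity baseline.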

[15] = BSK_4H_Eotaxin3: BioMAP Diversity Plus: 4H Assay for Eotaxin 3 Biomarker Activity (AID 2283000); details: primary human endothelial cells (HUVEC); actives raise or lower the signal
Summary of the method: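 Endothelial primary cells (human umbilical vein) exposed to compound for 24 h. ELISA detection of Eotaxin-3.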

[16] = ATG_M_32_TRANS: Attagene TRANS-FACTORIAL HepG2 Assay for M32 Transcription Factor (Internal Marker) (AID 2282984; active = hit-call score of the fitted dose curve at least 0.9, where 1 is the maximum;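 also: transcript level of a background control reporter unit measured by RT-PCR and capillary electrophoresis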); details: HepG2 Attagene TRANS M32 internal marker reporter
Summary of the method: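 Human hepatoma HepG2, transient MRTU transfection, 24 h treatment. RNA → RT-PCR → fluorescent primer extension → HpaI digest (2 h, 37 C) → CE. Positive-direction fit vs DMSO.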

[17] = ATG_NF_kB_CIS: Attagene CIS-FACTORIAL HepG2 Assay for human Nuclear Factor Kappa B (NF-kB) (AID 2282991); details: HepG2 Attagene cis-factorial NF-kB reporter mRNA; actives raise or lower the signal
Summary of the method: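 After 24 h compound incubation, transfected HepG2 cells yield total RNA; reporter cDNA is PCR-amplified, end-labelled with 6-FAM, HpaI-digested and analysed on a genetic analyser. Endogenous factor activity, DMSO-referenced bidirectional fit.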

[18] = target: Hepatocyte nuclear factor 4-alpha (Homo sapiens) (UniProt P41235); assay: ATG_HNF4a_TRANS: Attagene TRANS-FACTORIAL HepG2 Assay for human Hepatocyte Nuclear Factor 4 alpha (HNF4a) (AID 2282982; active = hit-call score of the fitted dose curve at least 0.9, where 1 is the maximum); details: HepG2 HNF4a transactivation reporter, mRNA readout
Summary of the method: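 Cells used were human HepG2, transiently carrying GAL4-UAS reporter units read out against exogenous NR-GAL4 chimeras. Reporter transcript levels after 24 h dosing were quantified by fluorescent RT-PCR and capillary electrophoresis.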

[19] = target: Cellular tumor antigen p53 (Homo sapiens) (UniProt P04637); assay: ATG_p53_CIS: Attagene CIS-FACTORIAL HepG2 Assay for human p53 Transcription Factor (AID 2282994); details: HepG2 p53 cis-element reporter, Attagene mRNA; actives raise or lower the signal
Summary of the method: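 HepG2, transient MRTU transfection (cis promoter elements, endogenous TFs); 24 h dosing; RNA isolation, RT-PCR, 6-FAM primer extension, HpaI digest, CE fluorescence; bidirectional fit vs DMSO.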

Measured: AC50

Chain of Hepatocyte nuclear factor 4-alpha (Homo sapiens) (P41235 whole entry, looked up, the tested form may be a part): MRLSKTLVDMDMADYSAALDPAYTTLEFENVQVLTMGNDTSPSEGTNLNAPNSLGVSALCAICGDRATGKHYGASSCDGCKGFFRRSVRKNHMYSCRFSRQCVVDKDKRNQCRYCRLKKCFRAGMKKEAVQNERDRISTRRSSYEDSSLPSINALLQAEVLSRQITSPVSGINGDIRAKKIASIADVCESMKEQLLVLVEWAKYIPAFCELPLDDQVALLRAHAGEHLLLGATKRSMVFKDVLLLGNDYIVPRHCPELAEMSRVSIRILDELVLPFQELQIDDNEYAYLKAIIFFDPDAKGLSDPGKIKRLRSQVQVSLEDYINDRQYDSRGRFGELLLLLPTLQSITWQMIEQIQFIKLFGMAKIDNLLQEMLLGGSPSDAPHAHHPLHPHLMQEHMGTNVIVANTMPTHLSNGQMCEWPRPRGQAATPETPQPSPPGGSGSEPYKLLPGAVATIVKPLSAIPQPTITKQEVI
Chain of Nuclear receptor subfamily 4 group A member 2 (Homo sapiens) (P43354 whole entry, looked up): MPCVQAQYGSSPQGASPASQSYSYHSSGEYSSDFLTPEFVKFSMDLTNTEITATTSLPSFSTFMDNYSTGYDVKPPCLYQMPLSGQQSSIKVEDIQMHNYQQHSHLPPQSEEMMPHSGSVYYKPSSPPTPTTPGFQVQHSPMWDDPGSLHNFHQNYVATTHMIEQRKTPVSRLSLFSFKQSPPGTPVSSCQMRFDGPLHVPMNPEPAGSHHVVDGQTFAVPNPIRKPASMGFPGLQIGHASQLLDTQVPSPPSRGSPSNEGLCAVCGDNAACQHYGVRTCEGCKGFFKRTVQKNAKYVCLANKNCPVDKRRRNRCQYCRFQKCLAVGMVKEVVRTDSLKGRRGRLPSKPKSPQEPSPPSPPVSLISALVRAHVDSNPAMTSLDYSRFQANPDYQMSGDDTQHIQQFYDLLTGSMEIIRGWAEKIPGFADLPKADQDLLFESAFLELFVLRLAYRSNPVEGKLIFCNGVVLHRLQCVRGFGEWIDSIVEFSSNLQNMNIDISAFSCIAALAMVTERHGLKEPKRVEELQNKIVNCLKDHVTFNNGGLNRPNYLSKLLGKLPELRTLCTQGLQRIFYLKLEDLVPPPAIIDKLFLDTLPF
Chain of Glucocorticoid receptor (Homo sapiens) (P04150 whole entry, looked up, the tested form may be a part): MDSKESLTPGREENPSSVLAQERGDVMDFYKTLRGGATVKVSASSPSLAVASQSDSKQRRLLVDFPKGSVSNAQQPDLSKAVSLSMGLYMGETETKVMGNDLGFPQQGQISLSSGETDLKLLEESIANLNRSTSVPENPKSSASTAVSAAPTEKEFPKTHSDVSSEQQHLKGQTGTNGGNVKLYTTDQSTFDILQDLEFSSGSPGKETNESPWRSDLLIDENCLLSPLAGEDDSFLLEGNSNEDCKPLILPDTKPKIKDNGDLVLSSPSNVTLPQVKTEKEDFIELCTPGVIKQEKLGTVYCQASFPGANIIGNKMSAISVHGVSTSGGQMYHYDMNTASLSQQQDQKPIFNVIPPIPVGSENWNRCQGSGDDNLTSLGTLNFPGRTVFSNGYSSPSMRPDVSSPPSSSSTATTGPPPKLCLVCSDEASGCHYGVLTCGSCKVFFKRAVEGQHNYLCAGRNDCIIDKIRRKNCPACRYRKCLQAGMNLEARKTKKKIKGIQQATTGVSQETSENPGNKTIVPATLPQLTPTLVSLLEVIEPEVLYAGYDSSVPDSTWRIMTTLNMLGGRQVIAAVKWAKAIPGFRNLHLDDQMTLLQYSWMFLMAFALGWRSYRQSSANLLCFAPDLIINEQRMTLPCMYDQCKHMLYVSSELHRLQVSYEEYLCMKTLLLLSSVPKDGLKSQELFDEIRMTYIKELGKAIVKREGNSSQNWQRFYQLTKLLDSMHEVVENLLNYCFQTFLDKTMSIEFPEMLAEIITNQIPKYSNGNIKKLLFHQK
Chain of Cellular tumor antigen p53 (Homo sapiens) (P04637 whole entry, looked up): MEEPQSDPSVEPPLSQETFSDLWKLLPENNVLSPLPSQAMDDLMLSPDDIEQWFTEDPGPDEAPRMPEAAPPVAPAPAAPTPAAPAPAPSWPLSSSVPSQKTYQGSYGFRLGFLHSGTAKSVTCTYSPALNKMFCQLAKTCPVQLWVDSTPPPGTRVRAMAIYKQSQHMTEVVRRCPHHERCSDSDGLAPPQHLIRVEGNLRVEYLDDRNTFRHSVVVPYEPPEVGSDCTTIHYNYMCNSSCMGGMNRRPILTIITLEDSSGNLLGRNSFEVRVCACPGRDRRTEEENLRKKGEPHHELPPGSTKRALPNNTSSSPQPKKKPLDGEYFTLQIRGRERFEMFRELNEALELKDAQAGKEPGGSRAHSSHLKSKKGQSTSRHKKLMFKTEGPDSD
Chain of Transcriptional activator Myb (Homo sapiens) (P10242 whole entry, looked up): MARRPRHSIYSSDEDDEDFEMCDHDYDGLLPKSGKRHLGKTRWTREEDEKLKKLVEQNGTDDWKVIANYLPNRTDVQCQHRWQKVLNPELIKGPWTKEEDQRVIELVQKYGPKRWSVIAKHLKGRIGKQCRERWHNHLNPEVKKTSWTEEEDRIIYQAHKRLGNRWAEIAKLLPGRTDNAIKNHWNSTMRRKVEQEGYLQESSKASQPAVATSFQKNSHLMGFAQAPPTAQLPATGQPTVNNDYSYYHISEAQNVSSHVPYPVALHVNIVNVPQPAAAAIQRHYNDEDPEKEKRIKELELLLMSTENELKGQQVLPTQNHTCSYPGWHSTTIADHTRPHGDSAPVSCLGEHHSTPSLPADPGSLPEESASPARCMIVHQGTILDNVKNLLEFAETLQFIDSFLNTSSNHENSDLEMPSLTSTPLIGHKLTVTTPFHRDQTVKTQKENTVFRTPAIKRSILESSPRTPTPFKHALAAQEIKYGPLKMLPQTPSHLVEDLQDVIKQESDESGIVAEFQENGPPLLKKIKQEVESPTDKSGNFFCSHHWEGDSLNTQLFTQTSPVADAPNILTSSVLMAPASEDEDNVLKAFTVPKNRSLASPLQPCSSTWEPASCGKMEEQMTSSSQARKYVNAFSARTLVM
Chain of Nuclear respiratory factor 1 (Homo sapiens) (Q16656 whole entry, looked up): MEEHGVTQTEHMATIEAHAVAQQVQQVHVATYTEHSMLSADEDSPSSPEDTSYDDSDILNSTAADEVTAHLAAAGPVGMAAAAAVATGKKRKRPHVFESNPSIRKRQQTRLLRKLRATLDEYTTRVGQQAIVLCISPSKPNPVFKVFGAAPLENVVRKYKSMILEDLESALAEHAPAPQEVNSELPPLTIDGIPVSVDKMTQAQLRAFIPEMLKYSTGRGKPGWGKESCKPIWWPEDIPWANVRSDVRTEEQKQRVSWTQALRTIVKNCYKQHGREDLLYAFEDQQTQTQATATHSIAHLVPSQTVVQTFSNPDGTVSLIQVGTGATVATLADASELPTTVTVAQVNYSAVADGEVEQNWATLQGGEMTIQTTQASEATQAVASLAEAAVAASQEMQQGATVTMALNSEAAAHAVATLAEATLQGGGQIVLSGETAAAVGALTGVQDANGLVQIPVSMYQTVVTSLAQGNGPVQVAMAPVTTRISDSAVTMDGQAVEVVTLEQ
Chain of Myc proto-oncogene protein (Homo sapiens) (P01106 whole entry, looked up): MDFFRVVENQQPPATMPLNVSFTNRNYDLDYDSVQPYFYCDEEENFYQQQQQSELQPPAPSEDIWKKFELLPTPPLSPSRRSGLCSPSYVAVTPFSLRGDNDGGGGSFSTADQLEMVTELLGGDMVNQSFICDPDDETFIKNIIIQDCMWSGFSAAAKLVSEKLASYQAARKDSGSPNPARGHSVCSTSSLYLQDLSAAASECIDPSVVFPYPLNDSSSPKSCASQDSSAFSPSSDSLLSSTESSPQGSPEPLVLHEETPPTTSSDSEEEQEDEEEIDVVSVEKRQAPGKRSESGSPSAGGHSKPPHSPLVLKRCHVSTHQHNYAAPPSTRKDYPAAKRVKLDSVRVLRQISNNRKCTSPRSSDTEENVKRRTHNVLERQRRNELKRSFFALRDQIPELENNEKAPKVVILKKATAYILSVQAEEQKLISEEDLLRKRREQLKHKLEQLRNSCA
Chain of Oxysterols receptor LXR-beta (Homo sapiens) (P55055 whole entry, looked up, the tested form may be a part): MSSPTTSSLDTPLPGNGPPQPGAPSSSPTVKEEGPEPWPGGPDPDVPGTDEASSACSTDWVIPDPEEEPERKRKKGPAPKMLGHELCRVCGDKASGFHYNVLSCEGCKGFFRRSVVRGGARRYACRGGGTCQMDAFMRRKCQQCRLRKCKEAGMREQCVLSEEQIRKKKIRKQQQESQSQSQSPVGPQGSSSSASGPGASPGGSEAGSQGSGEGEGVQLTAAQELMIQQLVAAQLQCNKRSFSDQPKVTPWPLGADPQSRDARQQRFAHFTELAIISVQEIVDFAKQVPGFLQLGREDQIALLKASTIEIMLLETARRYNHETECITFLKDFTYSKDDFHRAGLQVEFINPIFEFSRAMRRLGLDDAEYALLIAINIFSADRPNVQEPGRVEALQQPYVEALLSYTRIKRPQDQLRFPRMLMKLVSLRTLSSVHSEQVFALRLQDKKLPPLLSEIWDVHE
Chain of Oxysterols receptor LXR-alpha (Homo sapiens) (Q13133 whole entry, looked up): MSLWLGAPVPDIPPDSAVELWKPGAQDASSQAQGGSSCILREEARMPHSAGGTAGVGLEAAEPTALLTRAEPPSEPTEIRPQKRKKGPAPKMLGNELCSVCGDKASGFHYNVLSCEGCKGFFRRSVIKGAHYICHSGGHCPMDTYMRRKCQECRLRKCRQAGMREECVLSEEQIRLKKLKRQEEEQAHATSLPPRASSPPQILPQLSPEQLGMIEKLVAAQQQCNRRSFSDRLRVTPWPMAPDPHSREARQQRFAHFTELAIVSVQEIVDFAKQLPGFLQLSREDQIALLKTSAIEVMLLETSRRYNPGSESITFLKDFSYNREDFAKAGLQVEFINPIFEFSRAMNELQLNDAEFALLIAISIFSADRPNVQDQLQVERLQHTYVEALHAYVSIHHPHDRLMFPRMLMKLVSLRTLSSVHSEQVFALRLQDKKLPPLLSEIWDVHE

COc1ccnc(CS(=O)c2nc3cc(OC(F)F)ccc3[nH]2)c1OC (stereo not drawn)
inactive: [1] | [2] | [3] | [4] | [5] | [6] | [7] | [8] | [10]
active: [9] 59.4 µM

O=C=NC1CCC(CC2CCC(N=C=O)CC2)CC1 (stereo not drawn)
active: [8] 100 µM | [10] 61.8 µM | [12] 3.97 µM
not listed: [2] | [4] | [16] | [17] | [18] | [19]
inactive: all other assays above

CC1COc2ccccc2N1C(=O)C(Cl)Cl (stereo not drawn)
inactive: [1] | [11] | [16] | [6] | [7] | [8] | [17] | [12]
active: [9] 6.61 µM | [10] 30.6 µM | [13] 5.99 µM | [14] 11.3 µM | [15] 7.09 µM

CC(=O)C(C)=O
active: [9] 37.4 µM
not listed: [11] | [12] | [13] | [14] | [15] | [16]
inactive: all other assays above

COc1ccc(Nc2ccccc2)c(C)c1
active: [4] 143 µM | [9] 79.9 µM
not listed: [11] | [12] | [13] | [14] | [15] | [17] | [18]
inactive: all other assays above

O=C(O)CCCCC1CCSS1 (stereo not drawn)
active: [9] 40 µM
not listed: [11] | [12] | [13] | [14] | [15] | [16]
inactive: all other assays above

Nc1cc(N)cc(C(=O)O)c1
inactive: [1] | [2] | [3] | [16] | [5] | [6] | [7] | [8] | [9] | [10]

Nc1ccc(F)c([N+](=O)[O-])c1
not listed: [3] | [4] | [11] | [12] | [13] | [14] | [15] | [17]
inactive: all other assays above

Cc1cccc(C)c1[N+](=O)[O-]
inactive: [1] | [2] | [18] | [3] | [16] | [5] | [7] | [8] | [9] | [10]

CCCCOCCOCCSC#N
inactive: [1] | [2] | [18] | [3] | [16] | [5] | [6] | [8] | [10] | [19]
active: [9] 16.7 µM

C=CC(C)(O)CCC=C(C)CCC=C(C)C (stereo not drawn)
active: [6] 164 µM | [7] 143 µM | [8] 181 µM | [17] 180 µM | [9] 100 µM
inactive: [1] | [11] | [3] | [19]

Cc1cccc(Nc2ccccc2C(=O)O)c1C
active: [9] 100 µM
not listed: [11] | [12] | [13] | [14] | [15] | [17] | [19]
inactive: all other assays above

CNCCCC12CCC(c3ccccc31)c1ccccc12
active: [10] 15.4 µM | [19] 16 µM
inactive: [1] | [2] | [18] | [3] | [6] | [8] | [17] | [9]

C=CC[N+](C)(C)CC=C
not listed: [2] | [11] | [12] | [13] | [14] | [15]
inactive: all other assays above

O=[N+]([O-])c1ccc(C=Cc2ccc([N+](=O)[O-])cc2S(=O)(=O)O)c(S(=O)(=O)O)c1
not listed: [2] | [11] | [12] | [13] | [14] | [15] | [16] | [19]
inactive: all other assays above

Nc1cc([N+](=O)[O-])ccc1O
inactive: [1] | [18] | [3] | [16] | [4] | [5] | [6] | [7] | [8] | [17] | [10] | [19] | [12] | [13] | [14] | [15]
active: [9] 38.1 µM | [15] 14.9 µM

CCCCCCOC(=O)CCCCC
not listed: [2] | [3] | [11] | [12] | [13] | [14] | [15] | [17]
inactive: all other assays above

O=C1CCCCCCCCCCCCCCO1
active: [9] 74.4 µM | [10] 69.4 µM | [12] 26.5 µM | [13] 20 µM | [14] 17.9 µM | [15] 27.3 µM
inactive: [1] | [4] | [5] | [6] | [7] | [8] | [19]

C=C[Si](OCC)(OCC)OCC
not listed: [2] | [4] | [11] | [18]
inactive: all other assays above
